The list is not random: actives were taken first. Their share in the collection is about 3.1%.
HSF1 inh: HSF1 inhibitors in luciferase reporter cells, primary screen, cell-based, NIH3T3, luminescence. 0.77% of 300,000 active. activity change, negative = inhibition, % at 7.5 µM (by protocol). NIH3T3-HGL HSE-luciferase, MG132-induced, luminescence 8 h; active compounds read low;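 active means more than half of replicate wells show activity change below -50%, luminescence cut by over half; inconclusive means some wells, but at most half, below -50%; inactive means no replicate well below -50%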;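 further: luciferase reports HSF-1 transcriptional activity via heat shock element; 0% = median of DMSO wells and -100% = zero luminescence signal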
HSP90 refold inh: HSP90 inhibitors, primary screen, cell lysate, luminescence. inhibition, % at 5.6 µM. 0.91% of 290,000 active. Rabbit reticulocyte lysate, luciferase refolding luminescence, 3 h. AID 1789, 2009. Heat shock protein HSP 90 (rabbit reticulocyte lysate; luciferase refolding);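 active means inhibition above the screen-wide mean plus 3 SD, computed separately per campaign, cut at about 16% in these data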;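 further: 0% = DMSO wells and 100% = 60 µM geldanamycin wells; inhibitors lower the luminescence because luciferase stays unfolded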
ARNT-TACC3 inh: disruptors of ARNT/TACC3 protein interaction, primary screen, biochemical, AlphaScreen, single concentration; Transforming acidic coiled-coil-containing protein 3 (Homo sapiens), Q9Y6A5; inhibition, % at 9.99 µM; 0.66% of 390,000 active; AlphaScreen His-ARNT PAS-B/GST-TACC3 binding, luminescence; TACC3 fragment carries E629A point mutation;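 active means mean inhibition of replicates at least 50% and at least half of replicates each reaching 50%; inconclusive means half or more replicates reach 50% but mean below 50%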;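 further: 0% = complete ARNT plus TACC3 wells and 100% = ARNT alone without TACC3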
HIF act: HIF pathway transcriptional activators, primary screen, cell-based, U2OS HRE-luciferase, luminescence. 0.32% of 300,000 active. activation, % at 7.5 µM (by protocol). U2OS HRE-luciferase reporter; normalized: DMSO 0%, desferrioxamine 100%. AID 1910, 2009;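 active means mean activation of at least 10% of the iron chelator positive control signal, with at least half of replicates also reaching 10%; inconclusive means mean and replicate majority disagree about reaching 10%; inactive means mean and most replicates under 10%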
HSF1 activator: HSF-1 activators, primary screen, NIH3T3-HGL cells, MG132 stress, luminescence, single point; activation, % at 9 µM; NIH3T3-HGL HSF-1 luciferase reporter, 8 h; 100% = twice DMSO control signal; 1.7% of 300,000 active;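 active means mean replicate activation of at least 50% with a set share of replicates each reaching 50%; inconclusive means only one of those two conditions met; inactive means mean below 50% and too few replicates reaching it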;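 further: 0% = median of the neutral control wells and 100% = twice that signal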
HSP90 confirm: HSP90 inhibitors, confirmation, cell lysate, luminescence | shares compounds with HSP90 refold inh | 64% of 2,300 active | rabbit reticulocyte lysate, luciferase refolding luminescence, 3 h | inhibition, % at 5.9 µM; in the data active means inhibition above about 18%;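 further: 0% = vehicle wells and 100% = reference inhibitor wells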
luciferase ctr: firefly luciferase inhibitors, HSP90 counter-screen, confirmation, artefact control for HSP90 inhibitor project, biochemical, luminescence, triplicate | 48% of 2,300 active | inhibition, % at 5.9 µM | purified native firefly luciferase | shares compounds with HSP90 refold inh;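 active means inhibition above the mean inhibition of all tested sample wells plus 3 SD, cut at about 10% in these data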;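 further: 0% = DMSO with luciferase and 100% = wells lacking luciferase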
Target sequence (P08659 whole entry, looked up): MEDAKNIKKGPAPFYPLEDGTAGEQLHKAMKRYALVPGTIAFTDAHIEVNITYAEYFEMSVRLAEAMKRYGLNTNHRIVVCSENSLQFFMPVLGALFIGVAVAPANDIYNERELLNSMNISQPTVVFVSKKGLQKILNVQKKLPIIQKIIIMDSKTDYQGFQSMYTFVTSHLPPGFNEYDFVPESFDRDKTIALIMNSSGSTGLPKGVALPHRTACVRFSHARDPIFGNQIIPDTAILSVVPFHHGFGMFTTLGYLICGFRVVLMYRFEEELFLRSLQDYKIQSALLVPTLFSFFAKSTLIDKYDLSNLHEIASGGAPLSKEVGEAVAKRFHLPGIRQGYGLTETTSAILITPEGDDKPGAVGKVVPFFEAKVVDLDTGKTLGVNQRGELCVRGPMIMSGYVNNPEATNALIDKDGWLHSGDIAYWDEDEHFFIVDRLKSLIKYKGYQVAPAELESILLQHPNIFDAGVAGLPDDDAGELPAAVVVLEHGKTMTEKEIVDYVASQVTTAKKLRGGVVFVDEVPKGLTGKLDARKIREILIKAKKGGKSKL
An asterisk follows results filed as active; ? = inconclusive; . = not tested or not shown.

SMILES	HSF1 inh	HSP90 refold inh	ARNT-TACC3 inh	HIF act	HSF1 activator	HSP90 confirm	luciferase ctr
CCS(=O)(=O)N1CCCCN2[C@@H](CO)[C@@H](c3ccc(-c4ccccc4F)cc3)[C@@H]2C1	.	.	-11	.	.	.	.
O=C(NN=C(c1ccccc1)c1ccccc1)C(CCl)C1CCCCC1 (stereo not drawn)	.	.	-4	.	.	.	.
Cc1[nH]c(=O)[nH]c(=O)c1/C=N\NC(=O)CCc1ccc(OC(C)C)cc1	7	-2	.	0	1	.	.
COc1cc(/C=N/NC(=Nc2ccc(C)cc2)c2nc3ccccc3s2)ccc1O	-73*	57*	-3	-3	-76	57*	49*
Nc1c(C(=O)OCC2CCCO2)c2nc3ccccc3nc2n1C1CCCC1 (stereo not drawn)	5	17*	-6	-1	21	-2	-8
O=CN(/C=C1\Sc2ccccc2C1=O)Cc1ccccc1	0	34*	-1	1	27	0	-12
CCc1cc2c(SCC(=O)Nc3ccc(NC(C)=O)cc3)ncnc2s1	.	.	1	.	.	.	.
COc1ccc(/C(C)=N/Nc2ccc(C(=O)O)cc2)c(OC)c1	-7	22*	3	1	-7	13	19*
O=C(O)c1ccc(N/N=C/c2cc(Br)cs2)cc1	-34	50*	1	-1	-38	70*	71*
O=C(Nc1ccc(F)cc1F)c1ccc2c(c1)OCCO2	18	23*	-5	1	25	32*	12*
CC(C)(C)C(=O)N1CCc2cc(-c3csc(N)n3)ccc21	?	57*	-2	-1	-51	76*	70*
CC(C)(C)c1ccc(/C=C2\SC(=O)N(CCNC(=O)c3cccc(S(=O)(=O)N4CCOCC4)c3)C2=O)cc1	-63*	21*	1	0	-70	74*	70*
O=C(/C=C/c1c(Cl)cccc1Cl)Nc1ccncc1	37	1	-5	2	?	.	.
COc1ccccc1C#Cc1cnc2c(c1)C(=O)N([C@@H](C)CO)C[C@@H](C)[C@H](CN(C)S(=O)(=O)c1cn(C)cn1)O2	.	.	-6	.	.	.	.
CC(C)(C)C(=O)N1CCN(c2ccc(NC(=O)c3ccc([N+](=O)[O-])o3)cc2)CC1	1	5	.	-7	-5	.	.
C[C@@H]1CCCCO[C@@H](CN(C)S(=O)(=O)c2ccc(Cl)cc2)[C@@H](C)CN([C@@H](C)CO)C(=O)c2cc(NC(=O)Nc3ccc4c(c3)OCO4)ccc2O1	.	.	-3	.	.	.	.
NC(=O)CSc1nnc(-c2cccs2)n1Cc1ccco1	-8	-1	-3	-1	-6	.	.
CCOC(=O)c1sc(N)c(C#N)c1CSc1nc2ccc(C)cc2[nH]1	10	18*	.	0	15	0	-5
CCc1nc(SCC(=O)NCCc2ccccc2)c2oc3ccccc3c2n1	-5	-4	-3	0	13	.	.
Cc1cc(C(=O)CN2CCC(C)CC2)c(C)n1-c1ccccc1F	-73*	53*	2	-1	-79	58*	28*
COC(=O)C[C@@H]1CC[C@@H]2[C@H](COc3ccc(NS(=O)(=O)c4ccc(F)cc4)cc3C(=O)N2C)O1	.	.	-3	.	.	.	.
Cc1ccc(CNC(=O)c2nn(C)c3c2CS(=O)(=O)c2ccccc2-3)cc1	-6	-2	-9	-1	9	.	.
c1c2c(cc3sc(N4CCCCC4)nc13)OCO2	12	25*	2	0	25	59*	52*
CN(C)C(=O)[C@@H]1[C@@H](CO)[C@@H]2Cn3c(ccc(-c4ccccc4F)c3=O)[C@@H]2N1C(=O)c1cnccn1	.	.	-14	.	.	.	.
CNC(=O)C[C@H]1CC[C@H]2[C@H](COc3ccc(NC(=O)Nc4cccc(Cl)c4)cc3C(=O)N2C)O1	.	.	0	.	.	.	.
SMILES	HSF1 inh	HSP90 refold inh	ARNT-TACC3 inh	HIF act	HSF1 activator	HSP90 confirm	luciferase ctr
COc1ccc(/C=N/NC(=O)C(N)=O)c(OC)c1OC	0	1	3	0	7	.	.
COCCNC(=O)/C(C#N)=C/c1ccc(OCc2ccc(F)cc2)cc1	4	1	-2	2	14	.	.
COc1ccc(C(=O)OCCOc2ccccc2C(C)=O)c(O)c1	-3	28*	1	1	3	7	-4
Cc1cccc(N(O)C(=O)Nc2cccc(Cl)c2)c1	2	26*	-6	2	29	62*	-17
Cc1ccc(S(=O)(=O)Nc2ccc3c(c2)C(=O)N([C@@H](C)CO)C[C@@H](C)[C@H](CN(C)C(=O)CCCN(C)C)OCCCC[C@H](C)O3)cc1	.	.	-10	.	.	.	.
CSc1nc2ccc(NC(=O)c3ccccn3)cc2s1	15	41*	6	-1	17	62*	57*
CC1(C)Oc2ccc(NC(=O)C3COc4ccccc4O3)cc2O1 (stereo not drawn)	-11	27*	1	-2	-25	49*	44*
O=C(O)c1ccc(N/N=C/C2=C(N3CCOCC3)C(=C\c3ccccc3)/CC2)cc1	-60*	18*	-2	0	-71	3	2
O=C(Nc1nc2ccccc2[nH]1)c1ccccc1	-1	17*	3	-1	32	57*	39*
CS(=O)(=O)c1ccc(-c2cn3cc(C(=O)O)ccc3n2)cc1	-15	63*	5	-1	-13	75*	3
COC(=O)c1ccc(NC(=O)c2ccc(C)cc2)o1	17	30*	12	1	?	37*	-16
Cc1c(CC(=O)N[C@H](C(=O)O)C(C)C)c(=O)oc2cc3c(cc12)CCC(C)(C)O3	3	27*	-7	0	17	35*	14*
Cc1ccc(S(=O)(=O)N(C)C[C@@H]2OCCCC[C@H](C)Oc3ccc(NS(=O)(=O)c4ccccc4)cc3C(=O)N([C@H](C)CO)C[C@H]2C)cc1	.	.	-6	.	.	.	.
CN(C)c1ccc(N=Cc2cccn2C)cc1	-25	22*	60*	-1	-33	10	-12
C1CCC(n2nnnc2CN2CCN(C3CCCC3)CC2)CC1	0	3	2	0	-5	.	.
C[C@H](CO)N1C[C@H](C)[C@H](CN(C)S(=O)(=O)c2ccc(Cl)cc2)OCCCC[C@H](C)Oc2ccc(NC(=O)CCC(F)(F)F)cc2C1=O	.	.	4	.	.	.	.
C[C@@H]1CN([C@H](C)CO)S(=O)(=O)c2ccc(C#CC3CCCC3)cc2O[C@@H]1CN(C)C(=O)Nc1cc(F)ccc1F	.	.	-5	.	.	.	.
Cc1ccccc1-c1nc(-c2ccccn2)no1	?	46*	13	-7	-53	86*	82*
COC(=O)c1ccc(-c2ccc(/C=N/NC(=O)CC3(C)OCCCO3)o2)cc1	-9	17*	-11	2	-4	26*	0
CC(=O)Nc1ccc(-n2c(=O)c3ccccc3c3ccccc3c2=O)cc1	24	24*	-4	-1	36	9	-1
